Only some compounds are listed: those with a hit (about 2.4% of all), similar ones and a draw of the others.
Cruzain inh noDet: blocks cruzain activity in detergent-free assay. purified cruzain, Z-FR-AMC fluorescence, no detergent. P25779. AID 1476. Potency, µM, inactives show max response, negative = inhibition, actives largely listed as inhibitors. hit rate 2.3% among 200,000;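 further: plate controls were enzyme without inhibitor for no effect and buffer without enzyme for full effect; nearly all actives have a fitted effect of over 40% in size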
Target sequence (P25779 123-467 limits assumed): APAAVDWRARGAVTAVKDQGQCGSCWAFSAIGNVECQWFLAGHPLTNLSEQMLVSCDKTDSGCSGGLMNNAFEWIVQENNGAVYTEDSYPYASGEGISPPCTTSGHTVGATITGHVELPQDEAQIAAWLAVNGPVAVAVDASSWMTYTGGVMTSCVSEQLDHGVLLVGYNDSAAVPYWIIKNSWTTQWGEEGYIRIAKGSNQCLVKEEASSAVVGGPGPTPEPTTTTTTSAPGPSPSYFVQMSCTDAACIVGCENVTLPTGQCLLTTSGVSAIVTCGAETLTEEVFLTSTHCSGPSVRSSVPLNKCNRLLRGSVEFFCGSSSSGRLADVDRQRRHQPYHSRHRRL
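Purified cruzain at 1.5 nM, pre-incubated 15 min with compound at room temperature in 100 mM sodium acetate pH 5.5, 5 mM DTT, 0.00005% Triton X-100. Reaction started with 2 uM Z-FR-AMC; AMC fluorescence increase over 60 s gives rate.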
Cruzain inh Det: cruzain (T. cruzi) inhibition with detergent; P25779; purified cruzain, Z-FR-AMC fluorescence, 0.01% Triton; Potency, µM, for inactives: max response, negative = inhibition, actives largely listed as inhibitors; hit rate 0.43% among 200,000; AID 1478;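 further: plate controls were neutral wells for no effect and buffer without enzyme for full effect; nearly all actives have a fitted effect of over 40% in size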
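Read-out: AMC fluorescence (360 nm excitation, 450 nm emission), four reads over 2 min, first-to-third difference used. Conditions: cruzain 1.5 nM, Z-FR-AMC 2 uM, pH 5.5 acetate, 5 mM DTT, 0.01% Triton X-100.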
Starred values were filed as active, the others as inactive; ? = inconclusive; ! = not confirmed by another sample. The call rests on the fitted dose curve; in most records, active means well fitted curve in the direction sought with a large enough effect; inconclusive means small, poorly fitted or top-dose-only effect, or another doubt; inactive means no such curve, though single readings can be large; an effect the other way counts as inactive or inconclusive. Potency means the concentration at half of the fitted maximal effect.

SMILES	Cruzain inh noDet	Cruzain inh Det
Cc1ccc(NC(=O)c2cnn3c(C(F)F)cc(-c4ccccc4)nc23)c(C)c1	-3.3%	-0.6%
CC1CCN(c2nc3ccccc3nc2C(C#N)C(=O)NC2CCCCC2)CC1 (configuration not stated)	20µM*	-4.2%
Cc1ccc2c(=O)cc(C(=O)Nc3nnc(C)s3)oc2c1	-4.9%	-7.5%
Cc1cc(C)c2c(=O)cc(C(=O)NCc3ccc(S(N)(=O)=O)cc3)oc2c1	-0.4%	4.3%
O=c1cnc2cnc(N3CCOCC3)nc2n1C1CC1	-10.8%	2.3%
COc1ccc(N=C2C(=Nc3ccc(OC)cc3)N(c3ccccc3)C(=S)N2C(=O)c2ccc(Cl)cc2)cc1	3.98µM*	-2.6%
CSCCC(NC(=O)OC(C)(C)C)C(=O)NC(CC(C)C)C(N)=O (configuration not stated)	-2.4%	-0.7%
CCCn1c(C)nc2c(NCC3CCCN3CC)nc(C)nc21 (configuration not stated)	1.7%	0.5%
COC(=O)c1c(C)sc(-c2c(-c3cccc(OC)c3)[nH]c3c2c(=O)[nH]c(=O)n3C)c1O	-1.1%	-1.7%
Cc1ccccc1C(=O)Nc1cccc(-c2nc3cccnc3s2)c1	1.0%	-3.3%
Cc1ccc(S(=O)(=O)CCc2nnc(NC(=O)c3cccs3)s2)cc1	?	-2.1%
CCc1ccc2c(c1)C(c1ccc([N+](=O)[O-])cc1)=NNC(c1ccc(Br)cc1)=N2	10µM*	-4.1%
COc1ccc(-n2c(=O)c3c(c4cc(OC)ccc4n3C)n(CCC(C)C)c2=O)cc1	11.8%	-2.5%
COc1ccc(CNC(=O)Cn2nc(C)n3cccc3c2=O)cc1	25.1µM*	-7.1%
COCCNC(=S)NCCCNc1nc2cc3c(cc2cc1C#N)OCO3	?	17.8µM*
Cc1nc2ccccc2n1CCc1nc2c3ccccc3nc(SCc3ccccc3F)n2n1	1.9%	1.5%
Cc1ccc(Cc2cnc(NC(=O)c3ccco3)s2)cc1	-9.1%	-0.8%
COc1ccc2c(c1)c1nnc(SCC(=O)N3C(C)CCCC3C)nc1n2C (configuration not stated)	-17.1%	17.8µM*
CCOC(=O)c1c(-c2ccc(C)cc2)csc1NC1=NS(=O)(=O)c2ccccc21	7.94µM*	-4.8%
O=C(COc1ccc(/C=N/NC(=O)c2cc3ccccc3o2)cc1Br)Nc1ccccc1	10µM*	25.1µM*
COc1ccc(-c2ccc(CNCCCSc3nnnn3C)o2)cc1Cl	3.8%	-4.5%
CCCN(CC1CC1)C(=O)CSc1nnc(-c2cc(-c3cccs3)nc3ccccc23)o1	15.8µM*	-4.0%
COc1cc(CN(C(=O)c2ccc(C)cc2)c2ccccn2)cc(OC)c1OC	9.4%	-2.6%
CCOc1ccc(-c2cn(-c3ccc(OC)cc3)c(SCC(=O)Nc3ccccc3Cl)n2)cc1	?	0.2%
Cc1ccc(-c2csc(NC(=O)CSc3nnc4c(n3)[nH]c3ccccc34)n2)cc1	15.8µM*	-10.4%
SMILES	Cruzain inh noDet	Cruzain inh Det
CCOc1ccc(/C(C)=N/N2C(=O)C(CC(=O)Nc3ccc(OC)cc3[N+](=O)[O-])SC2=Nc2cccc(C)c2C)cc1 (configuration not stated)	10µM*	-1.4%
CCc1nnc(NC(=O)CN2CCN(c3nc(-c4ccccc4)cs3)CC2)s1	?	-3.3%
CN(Cc1ccc(F)cc1)S(=O)(=O)c1nnc(NC(=O)c2ccc(F)cc2)s1	15.8µM*	-2.7%
CN(Cc1ccccc1)c1ccc(-c2nc(-c3cccnc3)no2)cc1[N+](=O)[O-]	25.1µM*	-13.8%
CC(=O)N[C@@H](c1ccccc1)[C@]1(C)C[C@H]1[C@@H](C)C(=O)Nc1ccc2ccccc2c1	?	-1.6%
O=C1CC(c2ccc(Br)cc2)c2c(c3ccccc3oc2=O)O1 (configuration not stated)	-17.9%	-4.8%
COC(=O)c1cc(-c2ccc(C)cc2)c2c(=O)n(C)c(=O)n(C)c2n1	-0.4%	-3.0%
O=[N+]([O-])c1ccc(-c2cn(-c3ccc(Cl)cc3)c(=S)[nH]2)cc1	?	-0.6%
CN(C)c1ccc(CNC(=O)c2cc3cc(S(=O)(=O)N4CCCCC4)ccc3n2C)cc1	?	-1.0%
CCCC(=O)Nc1sc(C)c(-c2ccc(C(C)CC)cc2)c1C#N (configuration not stated)	7.94µM*	9.3%
Cc1cc(C)n2nc(CNC(=O)c3cccc(N(C)C)c3)nc2n1	-6.8%	-0.9%
Cc1ccc(-c2cn(-c3cccc(Cl)c3)c(S(=O)(=O)CC(=O)Nc3ccccc3F)n2)cc1	15.8µM*	-14.7%
Fc1ccccc1Nc1nc2ccccc2n2nnnc12	25.1µM*	-0.4%
CC(C)(C)c1ccc(OCCSc2nc(-c3cccs3)nc3cc(=O)[nH]n23)cc1	5.6%	1.1%
Cc1ccc(NC(=O)c2noc3c2CC(C(C)(C)C)CC3)cc1 (configuration not stated)	12.6µM*	4.5%
O=C(c1cc(C(=O)NCc2ccccc2)c(=O)n(Cc2ccccc2)c1)c1cc(Cl)ccc1O	?	-4.4%
Cc1ccc2cccc(NC(=O)c3ccc(-c4cccc([N+](=O)[O-])c4)o3)c2n1	-10.0%	-2.5%
CCCc1nc(SCc2cc(=O)c3ccc(C)c(C)c3[nH]2)n[nH]1	-11.2%	-0.1%
O=C(Nc1ccccc1)N(CCc1nc2ccccc2[nH]1)C1CCCC1	-5.8%	0.3%
C=CCn1c(-c2oc3nc(-c4ccccc4)cc(-c4ccccc4)c3c2N)n[nH]c1=S	25.1µM*	-11.4%
Cc1nn(-c2ccc(N3CCOCC3)nn2)c(C)c1CCC(=O)NCc1ccc(Cl)cc1	-0.1%	1.0%
COc1ccc(S(=O)(=O)NCC(c2ccco2)S(=O)(=O)c2cccs2)cc1F (configuration not stated)	-0.3%	-3.5%
COc1ccccc1CNC(=O)CCC1N=C2c3ccccc3N=C(SCC(=O)Nc3ccc(F)cc3)N2C1=O (configuration not stated)	15.6%	-4.0%
O=C1/C(=C/c2ccc([N+](=O)[O-])cc2)C=C(c2ccccc2)N1c1ccc(O)cc1	?	-6.1%
CC(=O)c1ccc(NC(=O)c2noc3c2CSc2ccccc2-3)cc1	0.6%	-1.5%
SMILES	Cruzain inh noDet	Cruzain inh Det
CC1=C(C(=O)Nc2ccccc2)C(c2ccco2)C(C#N)=C(SCc2ccccc2)N1 (configuration not stated)	20µM*	-5.4%
CCC1CCC(C(=O)NC(C(=O)NCCN(CC(C)C)CC(C)C)C(C)C)CC1 (configuration not stated)	-5.8%	-4.9%
O=C(CN1CCN(S(=O)(=O)c2cc(Cl)ccc2Cl)CC1)Nc1cccc(F)c1	-5.6%	-8.5%
N#CCCSC(=S)[C@H]1CCCC1=N	-2.5%	0.5%
COc1ccc2[nH]c3c(NCc4ccco4)ncnc3c2c1	?	17.8µM*
COc1ccc(Cn2c(C(=O)O)c(CNCC(C)c3ccccc3)c3ccc(OC)cc32)cc1 (configuration not stated)	17.4%	-4.5%
CC(C)(C)c1ccc(-c2nnc(SCC(=O)c3ccc4c(c3)OCCO4)o2)cc1	-11.1%	1.1%
Cc1sc2nc(CN3CCCCC3)nc(Cl)c2c1C	1.3%	-5.3%
Cc1nn(CCCC(=O)Nc2cc(C(F)(F)F)ccc2Cl)c(=O)c2c1sc1ccccc12	4.5%	-2.6%
CCC(C)Sc1oc(-c2ccco2)nc1S(=O)(=O)c1ccc(Cl)cc1 (configuration not stated)	2.8%	-20.1%
O=C(Nc1nc(=O)c2ccccc2s1)c1ccc(Cl)cc1	10µM*	-1.7%
Cc1nc2nc(CNC(=O)c3cccc(F)c3)nn2c(C)c1CCC(=O)Nc1cccc(Cl)c1	?	-6.8%
COc1ccc2c(c1)c(=O)c(S(=O)(=O)c1ccc(C)c(C)c1)cn2CC(=O)Nc1ccccc1	-7.6%	-4.6%
COc1ccc(-n2c(/C=C/c3cccc4ccccc34)nc3ccccc3c2=O)cc1OC	?	-2.8%

Screening data deposited in PubChem BioAssay by National Center for Advancing Translational Sciences (NCATS).
